Records with an inconclusive call do not appear. Where a call stands in place of a potency, no number is given. A number with no mark means an inactive call. Calls of active or inactive are those of the source. Unless noted, the call rests on the fitted dose curve; in most records, active means well fitted curve in the direction sought with a large enough effect in the repeat runs; inconclusive means weak or mixed curves; inactive means no such curve, though single readings can be large; an effect the other way counts as inactive or inconclusive.
Experiments:
[1] = qHTS assay to identify small molecule antagonists of the estrogen related receptor (ERR) signaling pathway - cell viability counter screen (AID 1224818);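 further: series mostly up to about 46 µM; viability measured after 17.5 h of compound exposure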
How it was run: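 Cytotoxicity counter screen: fluorescence from CellTiter-Fluor, added after 17.5 h compound exposure at 37 C and read 30 min later. ERR cell line seeded at 2,000 cells/well, preincubated 6 h before dosing.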

[2] = qHTS assay to identify small molecule antagonists of the estrogen related receptor (ERR) signaling pathway (AID 1224819; further: nearly all actives have a fitted effect of over 50% in size; further: potency means the concentration at half of the fitted maximal effect)
How it was run: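 LOPAC library screened for antagonism as reduced One-Glo luminescence in ERR reporter cells (2,000/well). Compounds were added after 6 h pre-incubation and left 18 h at 37C; reading followed a 30 min room-temperature reagent step.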

[3] = qHTS assay to identify small molecule agonists of the estrogen related receptor (ERR) signaling pathway (AID 1224820)
How it was run: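 Following a 6 h settling period, 2,000 ERR cells per well receive DMSO-dissolved compounds by pin tool and incubate 18 h at 37 C; agonist activity is scored from One-Glo luminescence read 30 min post-addition.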

[4] = system: estrogen-related receptor alpha (ERRalpha) with PGC-1alpha coactivator, human; assay: qHTS assay to identify small molecule antagonists of the estrogen related receptor signaling pathway with the pleiotropic PPARgamma coactivator (PGC) (AID 1224821; calls by dose curve; further: nearly all actives have a fitted effect of over 50% in size; further: potency means the concentration at half of the fitted maximal effect)
How it was run: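 Screening used NTP's PGC/ERR cells, dosed via pin tool with compound in DMSO alongside positive and negative controls. After 18 h at 37 C, One-Glo reagent sat 30 min at room temperature before luminescence detection.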

[5] = qHTS assay to identify small molecule agonists of the estrogen related receptor signaling pathway with the pleiotropic PPARgamma coactivator (PGC) (AID 1224823)
How it was run: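 In this quantitative high-throughput screen, an 18 h, 37 C treatment of PGC/ERR cells with compounds in DMSO preceded a One-Glo luminescence read taken after 30 min at room temperature.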

[6] = qHTS assay to identify small molecule antagonists of the estrogen related receptor signaling pathway with the pleiotropic PPARgamma coactivator (PGC) cell viability counter screen (AID 1224822; further: series mostly up to about 46 µM)
How it was run: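 Viability counter-screen read by fluorescence intensity after 30 min with CellTiter-Fluor at 37 C; PGC/ERR reporter cells were exposed to compounds for 17.5 h at 37 C following a 6 h preincubation.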

Compound	Potency [1]	Potency [2]	Potency [3]	Potency [4]	Potency [5]	Potency [6]
C[C@@H]1O[C@@H](O[C@H]2C[C@@H](O)[C@]3(CO)[C@@H]4C(CC[C@]3(O)C2)[C@@]2(O)CC[C@H]([C@@H]3COC(=O)C3)[C@@]2(C)C[C@H]4O)[C@H](O)[C@H](O)[C@H]1O (stereo not given in full)	inactive	1190 nM (active)	inactive	3480 nM (active)	inactive	–
C[N+](C)(C)CCOC(=O)CBr	inactive	inactive	inactive	inactive	inactive	–
S=C(NC1CCCCC1)N1CCC(c2cnc[nH]2)CC1	inactive	inactive	inactive	inactive	inactive	–
COc1ccc(OC)c(C(O)C(C)N)c1 (stereo not given)	inactive	inactive	inactive	inactive	inactive	–
CCCN(CCC)[C@H]1CCc2c(F)ccc(O)c2C1	inactive	inactive	inactive	inactive	inactive	–
CC(C)(C)c1o[nH]c(=O)c1CC(N)C(=O)O (stereo not given)	inactive	–	inactive	inactive	–	inactive
COc1ccc2[nH]cc(CCN)c2c1	inactive	–	inactive	inactive	–	inactive
O=C(O)[C@@H]1CCN1	inactive	–	inactive	inactive	inactive	inactive
CC[C@@H](C(N)=O)N1CCCC1=O	inactive	–	–	–	–	inactive
